Measurements as given in PubChem BioAssay AID504834 (National Center for Advancing Translational Sciences (NCATS), 2011).
Among all 320,000 compounds or so, about 22,000 (6.9%) were called active. Inconclusive results (about 27%) are left out. Calls come from the whole dose curve; as a rule, active = well fitted inhibition curve with a large enough effect; inconclusive = small, poorly fitted or top-dose-only effect, or another doubt; inactive = no such curve, though single readings can be large or run the other way. Many of the other results were omitted from the sample, so actives are more common in it than they were.

assay: Primary qHTS for delayed death inhibitors of the malarial parasite plastid, 96 hour incubation; conditions: P. falciparum luciferase reporter growth; series mostly up to 28.7 µM; activity change, negative = inhibition: at the top concentration
Procedure, shortened: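 Luminescence readout: decreased luciferase signal marks inhibited growth of reporter-expressing P. falciparum in infected red cells (2% hematocrit, 0.05% parasitemia final), exposed to compound two generations (96 h, 37 C, 5% CO2).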
% is set by controls: 0 for no effect and ±100 for the full control effect; potency is the fitted concentration of half-maximal effect.

Row | Structure (SMILES) | activity change, negative = inhibition | Potency
1 | O=C(O)C1CCC(CNS(=O)(=O)c2ccc(Br)cc2)CC1 (configuration not stated) | 2.75% (inactive) | 
2 | CCOCCCNC(=S)N1CCC(NC(=O)C2CCCCC2)CC1 | -18.8% (inactive) | 
3 | COc1cccc(C(=O)NCCSc2ccc(Br)cc2)c1 | -24.1% (inactive) | 
4 | COc1ccc(CN2CCCC(N3CCc4ccccc4C3)C2)c(O)c1 (configuration not stated) |  | 8.28 µM (active)
5 | O=c1[nH]c(CSc2ccccc2)nc2c1oc1ccccc12 |  | 5.22 µM (active)
6 | O=C(C1CCC1)N1CCN(c2ccccc2)CC1 | -4.28% (inactive) | 
7 | Cc1cnc(C(=O)N2CCCC(N3CCN(c4ccccc4F)CC3)C2)cn1 (configuration not stated) | -0.336% (inactive) | 
8 | CC1CCCN(CC(O)COCc2ccccc2)C1 (configuration not stated) | 33.6% (inactive) | 
9 | Nc1nnn(CC(=O)N/N=C/c2ccc(O)cc2)n1 | 10.6% (inactive) | 
10 | CCN1CCN(C(=O)N(Cc2ccc(Cl)cc2)S(=O)(=O)c2ccc(C)cc2)CC1 | -8.07% (inactive) | 
11 | CCC(C(=O)N1CCN(S(=O)(=O)c2sc(C(=O)O)c(C)c2C(=O)O)CC1)c1ccccc1 (configuration not stated) | -12.6% (inactive) | 
12 | COCCn1c(SCC(=O)Nc2ccc3c(c2)CCC3)nc2ccccc2c1=O | 0% (inactive) | 
13 | Cc1cccc(NC(=O)Cn2c(=O)n(Cc3ccccc3)c(=O)c3c(C)c(C)sc32)c1 |  | 14.7 µM (active)
14 | Cc1ccc2c(c1)C1CN(C)CCC1N2C(=O)Cn1nnc(-c2ccccc2F)n1 (configuration not stated) | 27.2% (inactive) | 
15 | O=C(NC1CC2CCCC(C1)N2C(=O)N1CCCCC1)C1CCCCC1 (configuration not stated) |  | 14.7 µM (active)
16 | Cc1c(C(=O)OCC(=O)N2CCCC2=O)oc2ccccc12 | 20% (inactive) | 
17 | COc1ccc(-n2nc3c(N4CCC(C(=O)NCc5ccccc5)CC4)nnc(C)c3c2C)cc1 |  | 13.1 µM (active)
18 | CCOc1cc(CN2CCN(C(=O)CC(C)C)CC2)ccc1OC | 26.4% (inactive) | 
19 | CCOc1ccc(N/C=C/C(=O)c2cc(OC)c(OC)c(OC)c2)cc1 | 7.64% (inactive) | 
20 | Cn1c(=O)oc2cc(S(=O)(=O)N3CCC(C(=O)Nc4ccc(OC(F)(F)F)cc4)CC3)ccc21 | 37.5% (inactive) | 
21 | CCOc1ccc(CCNC(=O)COC(=O)C2CCN(c3ccc(C(F)(F)F)cn3)CC2)cc1OCC | -3.1% (inactive) | 
22 | Cc1nn(-c2ccccc2)c(C)c1/C=N/NC(=O)CSc1nc2ccccc2c(=O)n1-c1ccccc1 | -19.8% (inactive) | 
23 | CC(C)(C)c1cc[n+](-c2[nH]c(=O)sc2/C=N/N=C(\[O-])c2ccccc2)cc1 | 34.6% (inactive) | 
24 | CCOC(=O)c1sc(NC(=O)CCN2CCOCC2)c(C(=O)OCC)c1C | 22.1% (inactive) | 
25 | CCOC(=O)Nc1sc(C(=O)N(C)C)c(C)c1C(=O)OCC | 207% (inactive) | 
26 | CN(CCC1CCOCC1)Cc1cn[nH]c1-c1ccc(-c2ccccc2)cc1 |  | 13.1 µM (active)

Row | Structure (SMILES) | activity change, negative = inhibition | Potency
27 | Oc1c(CN2CCCC2)cc(COCc2ccccc2)c2cccnc12 |  | 2.08 µM (active)
28 | O=C(/C=C/c1cccs1)c1cc(Cl)ccc1OC(=O)N1CCOCC1 |  | 8.28 µM (active)
29 | CCn1c(Cc2ccccc2)nnc1SCc1nc2ccccc2c(=O)[nH]1 | 9.46% (inactive) | 
30 | O=C(NCCCn1ccnc1)/C(=C\c1ccccc1F)NC(=O)c1ccccc1 | 22.2% (inactive) | 
31 | Cc1noc(C)c1C(=O)OCC(=O)N1CCN(S(=O)(=O)c2ccc3ccccc3c2)CC1 | 17.1% (inactive) | 
32 | CC(=O)c1c(C)n(-c2ccc(N(C)C)cc2)c2ccc(OCC(N)=O)cc12 |  | 9.28 µM (active)
33 | O=C(CCc1nc2sc3c(c2c(=O)[nH]1)CCCC3)NCC(=O)Nc1ccccc1Br | 13.4% (inactive) | 
34 | CCN(CC)c1ccc(NC(=O)c2ccc(=O)[nH]c2)cc1S(=O)(=O)Nc1ccc(OC)cc1 |  | 9.28 µM (active)
35 | O=C(CCNS(=O)(=O)c1cccs1)N1CCN(c2ccc(F)cc2)CC1 | -21.8% (inactive) | 
36 | O=C(COc1ccccc1)N1CCN=C1SCc1cccc(F)c1 | 8.33% (inactive) | 
37 | Cc1noc(C)c1COc1ccccc1C(=O)N(C)CC(=O)Nc1cccc(F)c1 | 16.9% (inactive) | 
38 | O=C(NC1CCN(C(=S)Nc2ccc(Cl)cc2)CC1)C1CCCCC1 | -28.8% (inactive) | 
39 | O=C(CN(Cc1ccccc1)C(=O)CCC(=O)Nc1ccccn1)NCCc1ccccc1 |  | 13.1 µM (active)
40 | CN(C)CCCNC(=S)N1CCN(c2nc(-c3ccccc3)cs2)CC1 | 0% (inactive) | 
41 | COc1ccc(Cl)cc1-n1c(C)cc(C(=O)OCC(=O)N2CC(=O)Nc3ccccc32)c1C |  | 4.15 µM (active)
42 | COC(=O)c1cc(CNC(=O)CC(C)c2ccccc2)ccc1OC (configuration not stated) | 2.52% (inactive) | 
43 | CSc1ccccc1OCc1cc(C(=O)N2C[C@H]3CC[C@H]2C3)no1 | -4.64% (inactive) | 
44 | CC(=O)Nc1ccc(NC(=O)CN2C(=O)COc3ccc(S(=O)(=O)N4CCCCC4)cc32)cc1 | 1.73% (inactive) | 
45 | CN=C1S/C(=C\c2ccc(Sc3ccc(Cl)cc3)o2)C(=O)N1C | 43.3% (inactive) | 
46 | Cc1cccc(NC(=O)CSCC(=O)Nc2nnc(C3CC3)s2)c1 | -13.4% (inactive) | 
47 | O=S(=O)(c1cccc(-c2cn3ccccc3n2)c1)N1CCCC1 | -18.2% (inactive) | 
48 | CCCCc1cc(=O)oc2c(C)c(OCC(=O)N3CCC(C(N)=O)CC3)ccc12 | 19.5% (inactive) | 
49 | COc1ccc2oc(=N)c(C(=O)Nc3ccc(Br)cc3)cc2c1 | 257% (inactive) | 
50 | CCn1c(Cc2ccc(OC)cc2)nnc1SCC(=O)Nc1ccc(N2CCOCC2)cc1 | 32.6% (inactive) | 
51 | COc1cccc(/C=C2\C=C(c3ccc(C)cc3)OC2=O)c1OC(C)=O | 32.9% (inactive) | 
52 | COc1ccc(CCNC(=O)CN(C)S(=O)(=O)c2ccc3nc(C)sc3c2)cc1OC | 4.32% (inactive) | 

Row | Structure (SMILES) | activity change, negative = inhibition | Potency
53 | COc1cc(Cl)c(C)cc1NC(=O)CN1CCCCCC1 | 7.08% (inactive) | 
54 | COc1ccc(C(=O)N(C)CC(O)c2ccccc2)cc1OC1CCN(C(C)=O)CC1 (configuration not stated) | 52.3% (inactive) | 
55 | COC(=O)c1ccc(NC(=O)c2cc(Cl)ccc2OC)cc1 | 0% (inactive) | 
56 | CC(=O)NCCC(=O)Nc1nc(-c2ccc3c(c2)OCCO3)cs1 | 105% (inactive) | 
57 | COc1ccccc1NC(=O)C1=C(C)NC2=C(C(=O)CCC2)C1c1ccc(C)o1 (configuration not stated) | 17.3% (inactive) | 
58 | O=C(CNC(=O)c1ccc(Br)o1)Nc1ccccc1 |  | 13.1 µM (active)
59 | Cc1ccc(CN(CC(=O)NCC2CCCO2)S(=O)(=O)c2ccc(C)cc2)cc1 (configuration not stated) | -10.6% (inactive) | 
60 | FC(F)(F)C1CCCN(c2nsc3ccccc23)C1 (configuration not stated) | -53.7% (inactive) | 
61 | CCCc1cc(=O)oc2c(C)c(OC(C)C(=O)NCC(O)c3ccccc3)ccc12 (configuration not stated) | -15.3% (inactive) | 
62 | CCCCSc1nc2c(c(=O)n1CC)SC(C)C2 (configuration not stated) | -41.8% (inactive) | 
63 | CCc1cccc(C)c1NS(=O)(=O)c1cc(Br)cnc1N | 19.6% (inactive) | 
64 | O=C(Nc1nnc(SCc2c(Cl)cccc2Cl)s1)c1cccc([N+](=O)[O-])c1 | 1.35% (inactive) | 
65 | O=C(COC(=O)c1cccc(Cl)c1)Nc1ccc2[nH]c(=O)[nH]c2c1 | 3.17% (inactive) | 
66 | CCN(CC)C(=O)C(=O)Nc1cccc(Br)c1 | -5.94% (inactive) | 
67 | CCOc1ccc(-c2nc(N)ncc2-c2ccccc2OC)c(O)c1 | -0.615% (inactive) | 
68 | O=[N+]([O-])c1cc([N+](=O)[O-])c2cccnc2c1O | -7.46% (inactive) | 
69 | Brc1ccc2ncnc(NCc3cccnc3)c2c1 | -2.48% (inactive) | 
70 | COCCn1c(SC(C)C(=O)NC2CC2)nnc1-c1cccc(C)c1 (configuration not stated) | 4.07% (inactive) | 
71 | O=C(NCCc1c[nH]c2ccc(Cl)cc12)c1ccc([N+](=O)[O-])cc1 | -56.9% (inactive) | 
72 | C=CCn1c(N)c(C(=O)OCC(C)C)c2nc3ccccc3nc21 | 39.3% (inactive) | 
73 | CCCc1c(C(=O)N/N=C(\C)CCc2ccc(OC)cc2)nnn1-c1nonc1N | 41% (inactive) | 
74 | COc1ccc(CNC(=O)C(=O)NCC2OCCN2C(=O)c2ccc(OC)cc2)cc1 (configuration not stated) | -5.85% (inactive) | 
75 | COc1ccc2ccccc2c1/C=N/NC(=O)c1cc(C)[nH]n1 | 2.41% (inactive) | 
76 | Cc1cc(S(=O)(=O)NC2CCCC2)ccc1-n1cnnn1 | 5.07% (inactive) | 
77 | CCCOc1ccc(CN(CCO)CCO)cc1C(=O)OC |  | 8.28 µM (active)
78 | O=S(=O)(c1cccc(-c2nnc(SC(F)F)n2-c2ccccc2)c1)N1CCCCC1 |  | 7.38 µM (active)

Row | Structure (SMILES) | activity change, negative = inhibition | Potency
79 | O=C(COC(=O)CCCN1C(=O)c2cccc3cccc(c23)C1=O)NC1CCS(=O)(=O)C1 (configuration not stated) | 30.8% (inactive) | 
80 | Cc1ccc(Nc2ncnc3c2cnn3C)c(C)c1 | -14.4% (inactive) | 
81 | COc1cc(C(=O)NNC(=O)c2ccc(S(=O)(=O)N3CCCCC3)cc2)cc(OC)c1OC | 73.2% (inactive) | 
82 | CC1Cc2nc(SCC(=O)Nc3ccccc3F)n(C)c(=O)c2S1 (configuration not stated) | 27.8% (inactive) | 
83 | O=C(COc1ccccc1)Nc1ccc(C(=O)N2CCCC2)cc1 | -28.6% (inactive) | 
84 | CN(C)NC(=O)c1csnc1-c1c(Cl)cccc1Cl | -3.91% (inactive) | 
85 | CCCNC(=O)c1c(N)n(-c2ccc(S(N)(=O)=O)cc2)c2nc3ccccc3nc12 | 38.1% (inactive) | 
86 | CS(=O)(=O)N(CC(=O)Nc1ccc(F)cc1)C1CCCCC1 | 19.4% (inactive) | 
87 | O=C(CCCN1C(=O)/C(=C/c2cccs2)SC1=S)Nc1ccc(O)cc1 | -7.03% (inactive) | 
88 | COc1ccc(NC(=O)CCC(=O)Nc2nnc(C3CCCCC3)s2)cc1 | 20.1% (inactive) | 
89 | Cc1sc2c(c1C)c(=O)n(-c1ccccc1)c(=O)n2CC(=O)NCC1CCCO1 (configuration not stated) | 48.7% (inactive) | 
90 | Cc1nc2nc(C)c(NS(=O)(=O)c3ccc(C(C)(C)C)cc3)c(=O)n2[nH]1 | 26.3% (inactive) | 
91 | CC(OC(=O)CNC(=O)c1ccco1)C(=O)Nc1ccc(Cl)cn1 (configuration not stated) | 19.5% (inactive) | 
92 | CSCCC(NS(=O)(=O)c1ccc2c(c1)oc(=O)n2C)C(=O)NCc1ccccc1 (configuration not stated) | 7.38% (inactive) | 
93 | CCn1c(SCC(=O)Nc2ccc(C)cc2)nc2nc3c(cc2c1=O)CCCC3 |  | 14.7 µM (active)
94 | NS(=O)(=O)c1ccc(CNC(=O)c2cccc(Oc3ccccc3)c2)cc1 | 4.38% (inactive) | 
95 | CCc1ccc(NC(=O)COC(=O)c2cccs2)cc1 | -27.9% (inactive) | 
96 | COc1ccc(NC(=O)NNC(=O)COc2cc(C)c(Cl)c(C)c2)c(OC)c1 | 15.4% (inactive) | 
97 | COc1ccccc1-c1c(C#N)c(N)nc2c1CCC2 | 14.8% (inactive) | 
98 | CC(C)OC(=O)CN1C(=O)C(=O)c2ccccc21 |  | 2.08 µM (active)
99 | C[C@@H](Nc1nc(-c2ccccc2)nc2c1oc1ccccc12)C(=O)O | -16.2% (inactive) | 
100 | CS(=O)(=O)c1ccc(-c2nnn(CC(=O)Nc3ccc4c(c3)OCCO4)n2)cc1 | 19.7% (inactive) | 
101 | COc1ccc(-c2n[nH]c(C)c2-c2ccccc2OC)c(O)c1 |  | 11.7 µM (active)
102 | O=C(CSc1n[nH]c(-c2cccnc2)n1)Nc1ccc(Cl)cc1 | 4.9% (inactive) | 
